Sampled rows, rich in hits. Any-hit rate of the full collection: about 3.7%.
PLK1 PBD inh: inhibitors of human PLK1 polo-box domain binding; P53350; Plk1 PBD binding of FITC phosphopeptide, fluorescence polarization; Potency, µM, hits mostly inhibitors; 360,000 tested, 2.8% active; further: series mostly up to about 57 µM; nearly all actives have a fitted effect of over 65% in size
WRN helicase inh-1: blocks human WRN helicase. WRN helicase unwinding, fluorescent forked duplex, kinetic. Potency, µM (titrated, usually from 114 µM), most hits filed as inhibitors. 360,000 tested, 0.46% active. AID 651768; further: nearly all actives have a fitted effect of over 55% in size
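WRN at 20 nM final was preincubated with compound for 15 min at room temperature; reaction started with 100 nM forked duplex oligonucleotide carrying fluorophore and quencher plus 2 mM ATP (final). Unwinding followed kinetically by red fluorescence (ex 525/em 598 nm).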
TCR activator: activators of T cell receptors; Potency, µM (doses to about 9.22 µM), actives largely listed as activators; 330,000 tested, under 10 active; AID 504894; primary human leukocytes, anti-CD3, IL-2 HTRF, 48 h
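Primary human leukocytes were stimulated with a-CD3 beads plus compounds for 48 hr without co-stimulation; secreted IL-2 was quantified by HTRF using a-IL-2-K (europium cryptate) and a-IL-2-d2, excited at 320nm with acceptor emission read at 665nm.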
VDR inh: inhibitors of human vitamin D receptor | P11473 | VDR-SRC2-3 peptide fluorescence polarization, 2 h | Potency, µM, most hits filed as inhibitors | 400,000 tested, 0.93% active | AID 504847
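Compounds are added to VDR with labelled SRC2-3 coactivator peptide and held 2 h at room temperature. Inhibition of the VDR–peptide interaction is then read as a change in fluorescence polarization.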
FEN1 inh: human FEN1 inhibition | P39748 | Recombinant FEN1 flap cleavage, fluorescence, 15 min | Potency, µM (top dose mostly 114 µM), actives largely listed as inhibitors | 390,000 tested, 0.35% active; further: nearly all actives have a fitted effect of over 65% in size
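With each library titrated from low to high concentration, compounds met 10 nM FEN1 for 15 min at room temperature before 50 nM substrate was added; readings at 0 and 15 min fed four-parameter Hill curve fits.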
PI5P4Ka inh: blocks human PI5P4K alpha kinase activity. P48426. PI5P4Kalpha enzyme, ADP-Glo luminescence, 60 min; hits give low values. max response, %. 330,000 tested, 1.2% active. AID 652105; active means max response of -50% or lower; inconclusive means between -30% and -50%; inactive means -30% or higher; further: value at the top dose of about 77 µM
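Human PI5P4Kalpha with substrate in 0.038 M HEPES pH 7.4, 0.28 mM EGTA, 0.1% CHAPS, 5% DMSO; reaction started with 5 microM ATP (final), 60 min at room temperature. ADP formed read by ADP-Glo luminescence.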
WRN helicase inh-2: confirmation of human WRN helicase inhibitors; 610 tested, 63% active; WRN helicase DNA unwinding, fluorescence kinetic; Potency, µM (highest dose often 57.1 µM), actives largely listed as inhibitors; shares compounds with WRN helicase inh-1; further: nearly all actives have a fitted effect of over 65% in size
TO DNA binding: binds DNA, flagged in WRN inhibitor counterscreen; Potency, µM (top dose mostly 57.1 µM), most hits filed as inhibitors; thiazole orange DNA binding displacement, fluorescence; shares compounds with WRN helicase inh-1; 610 tested, 10% active; AID 720499;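 further: drop in dye fluorescence marks compound binding to DNA; nearly all actives have a fitted effect of over 60% in size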
BLM counter: counter-screen for WRN helicase inhibitors: human BLM helicase inhibition | Recombinant BLM helicase DNA unwinding, red fluorescence | Potency, µM (highest dose often 57.1 µM), actives largely listed as inhibitors | 610 tested, 60% active | shares compounds with WRN helicase inh-1; further: nearly all actives have a fitted effect of over 60% in size
Hits are given with their value; – = inactive; ? = inconclusive; · = no result shown. Unless noted, the call rests on the fitted dose curve; in most records, active means well fitted curve in the direction sought with a large enough effect; inconclusive means small, poorly fitted or top-dose-only effect, or another doubt; inactive means no such curve, though single readings can be large; an effect the other way counts as inactive or inconclusive.

SMILES	PLK1 PBD inh	WRN helicase inh-1	TCR activator	VDR inh	FEN1 inh	PI5P4Ka inh	WRN helicase inh-2	TO DNA binding	BLM counter
O=c1c(Br)ccc(Br)cc1Br	0.53µM	10µM	–	10µM	?	–	24µM	–	22µM
Cc1cccc(NC(c2nnc(-c3ccccc3)o2)c2ccc(F)cc2Cl)c1C (stereo unspecified)	·	·	·	–	–	·	·	·	·
COC(=O)c1sc(NC(=O)c2ccc(Cn3cc(Cl)cn3)o2)c(C#N)c1C	3µM	?	–	?	–	?	–	–	?
O=C(CCCN1C(=O)/C(=C\c2ccco2)SC1=S)Nc1ccc(O)cc1C(=O)O	17µM	16µM	–	?	50µM	?	7.6µM	?	22µM
O=C(CCC1N=C2c3ccccc3N=C(SCc3ccc(F)cc3)N2C1=O)NC1CCCCC1 (stereo unspecified)	·	·	·	–	–	·	·	·	·
CCCCOC(=O)c1ccc(OC(=O)c2sc3ncn(Cc4cccc(F)c4)c(=O)c3c2C)cc1	·	·	·	–	–	·	·	·	·
CC1(C)Cc2c(ccc3ccccc23)/C(=C/C#N)N1	–	–	–	–	–	·	·	·	·
CCCCCCCc1cc2c(cn1)=C(OC)C(C)(OC(C)=O)C(=O)C=2Cl (stereo unspecified)	·	·	·	–	·	·	·	·	·
Cc1cccc(-c2nc(C)c(CCNC(=O)C(=O)Nc3ccccc3C#N)s2)c1	·	·	·	–	–	·	·	·	·
COc1ccc2[nH]cc(CCNc3nc(-c4c(C)noc4C)nc4ccccc34)c2c1	·	·	·	–	·	·	·	·	·
CC1=C(C(=O)OCc2ccccc2)C(c2cccc(Cl)c2Cl)NC(=O)N1CCCCCC(=O)O (stereo unspecified)	–	–	–	–	–	–	·	·	·
Cc1cccc(CNC(=O)c2ccc(Cn3c(=O)c4cccn4c4cccnc43)cc2)c1	·	·	·	–	–	·	·	·	·
O=c1c(O)c(-c2ccc(O)c(O)c2)oc2cc(O)ccc12	–	2.4µM	–	–	?	?	1.5µM	–	0.86µM
CNC(=S)N=Nc1c(O)[nH]c2ccccc12	–	–	–	–	–	–	·	·	·
COc1cc(/C=C2/SC(=S)N(CC(=O)O)C2=O)ccc1OC(=O)c1cccs1	24µM	?	–	?	–	–	?	–	–
CC(C)Cn1nc(NS(=O)(=O)c2ccccc2)c2cc3ccccc3nc21	–	–	–	–	–	–	·	·	·
CCc1cccc(C)c1NC(=O)c1cc(S(=O)(=O)N(C)Cc2ccccc2)ccc1F	·	·	·	–	–	·	·	·	·
C=CCn1c(SCC(=O)c2ccc(O)c(O)c2)nnc1-c1cccc(C)c1	–	20µM	–	–	–	–	8.6µM	–	?
COCCN1C(=O)/C(=C/c2ccc(OCc3ccc(C(=O)O)cc3)c(OC)c2)SC1=Nc1ccccc1	?	?	–	–	–	–	27µM	?	27µM
COc1cc(/C=C2/SC(=S)N(Cc3ccccc3)C2=O)cc(Cl)c1O	–	–	–	–	?	?	1.5µM	?	2.7µM
O=C(CCCN1C(=O)/C(=C/c2ccco2)SC1=S)Nc1cccc(C(=O)O)c1	–	35µM	–	–	?	-60	19µM	–	19µM
COC(=O)c1c(Cl)c(Cl)c(C(=O)OC)c(Cl)c1Cl	·	·	·	–	·	·	·	·	·
Cn1nnnc1SCC1=C(C(=O)O)N2C(=O)C(NC(=O)C3CC3c3ccccc3)C2SC1 (stereo unspecified)	?	?	–	?	–	–	·	·	·
COc1ccc(/C=C/C(=O)c2ccccc2O)cc1	–	–	–	?	–	–	·	·	·
O=C(CCc1ccc(O)c(O)c1)N/N=C/c1cc2c(cc1[N+](=O)[O-])OCO2	?	?	–	–	?	?	22µM	30µM	8.6µM
COc1cccc(Cc2nc3ccccc3nc2SCC(=O)Nc2cccc(C)c2)c1	·	·	·	–	–	·	·	·	·
C=CCn1c(SCC(=O)c2ccc(O)c(O)c2)nnc1-c1ccccc1OC	–	?	–	–	–	–	15µM	–	12µM

Compound activity (PubChem)
